Only some compounds are listed: those with a hit (about 2.6% of all), similar ones and a draw of the others.
Myeloid diff MLP: promotes myeloid progenitor differentiation; calls only at 10 µM; 1% of 360,000 active; ER-HoxA9 myeloid progenitors, lysozyme-GFP differentiation, flow cytometry;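 active = normalized GFP-positive differentiation at or above the plate's own cutoff, the solvent-only control mean plus 3 SD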;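 also: cells exposed to compound for four days before flow analysis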
CRFR2-BP antag: CRF-BP/CRF-R2 complex antagonism | HEK293 CRF-R2/CRF-BP, CRF-induced calcium fluorescence | inhibition, % at 11.8 µM | 0.59% of 350,000 active | AID 588475;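 active = inhibition of the ligand-induced calcium signal above about 50% at the single tested concentration, limit read from the data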
TPT1 inh: inhibitors of Candida albicans tRNA 2'-phosphotransferase TPT1 | recombinant caTPT1, FP RNA substrate dephosphorylation | AID 1962 | 0.81% of 300,000 active | inhibition, % at 5 µM;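 active = inhibition above the mean of all tested compounds plus 3 SD, set per screening campaign, cut at about 24% in these data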;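 also: plate controls were DMSO alone for no effect and ferristatin control at 100 nM for full effect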
IDE inh: inhibits human insulin-degrading enzyme in HEK cells; FAbetaB cleavage, fluorescence polarization; inhibition, % at 5.59 µM; 0.41% of 320,000 active; AID 434962;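 active = percent inhibition above the average of all tested compounds plus 3 SD, set per screening campaign, cut at about 16% in these data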;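 also: IDE supplied by intact live HEK cells; FP after avidin binding of uncleaved biotin substrate so inhibition keeps polarization high; 0% = DMSO wells and 100% = 60 µM reference IDE inhibitor Ii1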
IDE cell activ: boosts human insulin-degrading enzyme activity in HEK cells. FAbeta-B cleavage, fluorescence polarization; 0% vehicle, 100% cell-free pure enzyme wells. activation, % at 5.96 µM. 0.073% of 340,000 active;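 active = activation above the mean of all tested compounds plus 3 SD, set per screening campaign, cut at about 17% in these data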
CRFBP-R2 agonist: agonists of human CRF-binding protein/CRF-R2 receptor complex; 0.46% of 350,000 active; HEK293 CRF-R2/CRF-BP, calcium dye fluorescence (FLIPR); percent of saturating CRF peptide response; activation, % at 13.2 µM;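 active = activation of at least 50%, plus an integration ratio under a set limit after plate pattern correction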;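 also: plate controls were neutral control wells without compound for no effect and CRF at EC100 for full effect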
* = called active by the depositor; i = inactive; · = not tested or not shown; + = active, no number.

SMILES	Myeloid diff MLP	CRFR2-BP antag	TPT1 inh	IDE inh	IDE cell activ	CRFBP-R2 agonist
O=C(COc1ccccc1C(=O)c1cnn(-c2ccccc2)c1)Nc1ccc2ccccc2c1	i	141*	0	3	4	15
CC1(c2ccc(OC(F)F)cc2)NC(=O)N(CC(=O)Nc2cccnc2Cl)C1=O (centres undefined)	i	-52	0	-2	-2	96*
O=C(O)CCC(=O)Nc1cc(C(F)(F)F)cc(C(F)(F)F)c1	i	11	-3	1	0	0
O=c1oc(CCO)cc2ccc(Br)cc12	i	66*	·	2	-2	0
Cc1cc(NC(=O)c2cccc3ccccc23)cc(C)c1OCC(=O)N1CCOCC1	i	-67	1	7	1	-1
CN(C)C(=O)c1cccc(COc2ccc(N3C(N)=NC(N)=NC3(C)C)cc2Cl)c1	i	-16	·	·	·	-1
COc1ccc(NC(=O)CCN2CCCCC2)cc1	i	-7	0	-1	4	1
O=C(Nc1nc(-c2ccccc2)cs1)c1ccccc1NS(=O)(=O)c1ccc(F)cc1	i	101*	-2	0	4	65*
CC1=Nc2ccccc2/C1=C/c1c(N)n2c(S(=O)(=O)CC(C)C)nsc2nc1=O	i	61*	·	·	1	-2
O=C(Nc1ccc(N2CCCC2)cc1)c1ccc(Br)o1	+	3	8	4	1	2
COc1ccc(C#Cc2ccc3c(c2)O[C@H](CN(C)S(=O)(=O)c2ccccc2F)[C@H](C)CN([C@H](C)CO)S3(=O)=O)cc1	i	·	·	·	·	·
COc1ccc(N2C(=O)c3cccc4cccc(c34)C2=O)cc1	i	-89	0	6	6	85*
O=c1[nH]c2cc3ccccc3cc2nc1-c1nnnn1C1CCCC1	+	·	·	·	·	·
O=[N+]([O-])c1ccc(O)c(-c2cc(C(F)(F)F)nc(-c3ccccc3)n2)c1	·	59*	5	-5	-2	62*
Cc1ccc(/C=C2\SC(=S)N(Cc3ccccc3)C2=O)o1	i	-13	39*	1	-2	0
CCOC(=O)N1CCN(S(=O)(=O)c2ccc(C(=O)Nc3sc4c(c3C(N)=O)CCN(CC)C4)cc2)CC1	i	-6	15	9	5	2
CCN1CC2=C(OC(N)=C(C#N)C2c2ccccc2)/C(=C\c2ccccc2)C1 (centres undefined)	i	-32	-4	3	0	1
Cc1cc(C(=O)C(C)OC(=O)c2ccc(NC(=O)CC#N)cc2)c(C)n1-c1ccccc1 (centres undefined)	+	5	5	4	-2	0
COc1cc(C(=O)NCc2nnc(SCC(=O)Nc3cccc(C(F)(F)F)c3)o2)cc(OC)c1OC	i	16	-4	0	4	1
COc1ccc(CCC(=O)Nc2cccc(S(=O)(=O)N3CCCCCC3)c2)cc1OC	i	-1	·	0	2	0
S=C(NCCc1cccc(Cl)c1)NC1CCCCC1	i	16	·	·	2	0
N/C(=N\OC(=O)Nc1ccccc1)c1ncc([N+](=O)[O-])s1	+	8	0	5	0	0
COc1cc(/C=C2/C(=O)ON=C2c2ccccc2)ccc1O	i	56*	4	10	-3	4
COC(=O)C[C@@H]1C[C@@H]2c3cc(NS(=O)(=O)c4ccccc4)ccc3O[C@@H]2[C@@H](CO)O1	i	3	·	·	·	0
CC(C)c1nc2cc(C(=O)N3CCN(c4cnccn4)CC3)ccc2o1	i	15	2	-4	0	0
SMILES	Myeloid diff MLP	CRFR2-BP antag	TPT1 inh	IDE inh	IDE cell activ	CRFBP-R2 agonist
CCOC(=O)c1ccc(-n2c(N)c(C(=O)NCC3CCCO3)sc2=S)cc1 (centres undefined)	i	-1	2	0	0	0
COC(=O)C1=NN(c2ccccc2)C2(S1)SC(C(C)=O)=C(C)N2c1ccccc1 (centres undefined)	i	65*	0	-3	5	-1
Cc1ccc(OCn2c(=O)sc3ccccc32)cc1	i	55*	0	7	-1	-2
CCNC(=O)CN(C1CCCCC1)S(=O)(=O)c1ccc(F)cc1	i	46	0	4	4	-1
COc1ccc2sc(-c3ccc(S(C)(=O)=O)cc3)c(C(=O)NCCc3c[nH]c4ccccc34)c2c1	·	63*	·	0	1	-1
O=C(Nc1nc2ccc(S(=O)(=O)N3CCCC3)cc2s1)c1ccccn1	i	65*	1	9	3	3
O=C(/C(=C(\[O-])c1ccccc1)[n+]1ccc2ccccc2c1)c1ccccc1	+	11	23	7	6	4
CCOC(=O)c1c(NC(=O)COc2cccc3c2CCN(C)C3=O)sc2c1CCC2	+	-5	-1	6	5	1
CC(C)Oc1ccc(F)cc1-c1cc(C(=O)NCc2ccc(F)cc2)[nH]n1	i	·	·	·	·	·
COc1ccc(-c2cc3nc(C4CCN(C(=O)OC(C)(C)C)CC4)c(C(=O)O)cn3n2)cc1	i	52*	-1	7	1	-3
O=S(=O)(NC1CCCC1)c1ccc(S(=O)(=O)NC2CCCC2)cc1	i	-71	-2	2	-3	56*
COc1ccc(OC)c(CN2CCN(C(=O)c3cccc(S(=O)(=O)N(C)c4ccccc4)c3)CC2)c1	i	43	·	·	·	-2
O=C(c1ccc(OC2CCN(C/C=C/c3ccc(F)cc3)CC2)cc1)N1CCCC1	i	1	2	0	4	4
COC(C[C@@H]1O[C@H]1[C@@H](O)COCc1ccccc1)OC	i	7	·	·	2	1
Cn1c(-c2ccccc2)c(C#Cc2ccc(N)cc2)c2ccccc21	i	7	·	2	-2	0
COc1ccc([N+](=O)[O-])cc1N(CC(=O)NCCCOC(C)C)S(C)(=O)=O	i	60*	-4	8	4	-2
Cc1cc(C)nc(NC(N)=S)n1	i	-8	-1	1	2	-1
CCOC(=O)COn1c(=O)c[n+]([O-])c2ccccc21	+	-6	11	-3	1	-1
O=C(CNC(=O)c1cccs1)Nc1ccncc1	i	-2	-1	-3	2	-2
COc1ccc(C(=O)/C=C/c2ccc(OC)c(Cn3nnc4ccccc43)c2)cc1	+	16	4	1	3	8
Cc1onc(-c2ccccc2)c1C(=O)N/N=C/c1cc(Br)c(Br)o1	i	103*	-2	13	-1	2
Cc1cc(C)n2c(NCc3ccccc3)c(-c3cc4ccccc4o3)nc2n1	+	·	·	·	·	·
